In PubChem BioAssay:
Calls of active or inactive are those of the source.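 The calls were made as follows, unless noted: active = NADPH fluorescence slope more negative than the mean of all samples by about 3 SD, 99.7% confidence; inactive = the rest.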

Columns and labels:
[1] = inhibitors of TNFa-induced NFkB p65 translocation, primary screen, imaging, HUVEC, MLSMR starter and 10KST1 sets (AID 438;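 active = inhibition above 20% together with a positive visual image hit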;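 also: compound added about 3h40 before a 20 min TNFalpha stimulation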;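 as to inhibition: signal is the nuclear over cytoplasmic p65 intensity ratio per well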); conditions: HUVEC TNFa-induced p65 nuclear translocation; cell count: measured here: nuclei count (cytotoxicity indicator), at 2.08 µM; inhibition: at 2 µM, stronger effect = higher value, 0% TNFa-plus-vehicle, 100% no-TNFa wells
[2] = endothelial E-selectin expression blockers – imaging, HUVEC, immunofluorescence, MLSMR starter and 10KST1 sets, primary screen (AID 487;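 active = visually confirmed hit in the image check and inhibition above 20%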;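 as to inhibition: signal is fraction of cell area covered by stained E-selectin grains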;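 as to nuclei count: 100% = median nuclei count of all wells on the same plate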); conditions: HUVEC TNFalpha-induced E-selectin immunofluorescence imaging, at 2 µM; inhibition: stronger effect = higher value; nuclei count: measured here: cell number, toxicity
[3] = Primary imaging screen for DUSP6 inhibitors that restore phospho-Erk in transfected HeLa cells, chemical complementation (AID 609;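 active = compounds giving at least 50% inhibition in the cell-based MKP-3 phosphatase rescue imaging test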;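 as to inhibition: phospho-Erk level distribution per well compared with pooled transfected vehicle control wells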); conditions: HeLa MKP-3 transfected, phospho-Erk imaging KS statistic, at 10 µM, cells stimulated with TPA for 15 min
[4] = biological target: Dual specificity protein phosphatase 6 (Homo sapiens) (UniProt Q16828); test: as above; conditions: HeLa MKP-3 transfected, phospho-Erk imaging KS statistic; at 10 µM; stronger effect = higher value; cells stimulated with TPA for 15 min
Dual specificity protein phosphatase 6 (Homo sapiens), sequence (Q16828 whole entry, looked up): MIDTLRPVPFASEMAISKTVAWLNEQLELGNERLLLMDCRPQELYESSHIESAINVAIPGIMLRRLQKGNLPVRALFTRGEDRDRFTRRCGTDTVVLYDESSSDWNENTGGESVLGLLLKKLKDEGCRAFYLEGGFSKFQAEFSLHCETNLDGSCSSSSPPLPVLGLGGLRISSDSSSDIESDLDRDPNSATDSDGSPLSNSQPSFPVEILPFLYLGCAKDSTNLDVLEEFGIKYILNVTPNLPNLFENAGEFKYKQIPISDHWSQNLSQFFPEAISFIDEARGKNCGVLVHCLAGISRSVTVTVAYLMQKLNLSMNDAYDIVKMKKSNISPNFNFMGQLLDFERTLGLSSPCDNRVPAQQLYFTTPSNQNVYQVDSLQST

[5] = biological target: Voltage-gated potassium channel subunit beta-2 (Rattus norvegicus) (UniProt P62483); test: inhibitors of rat Kvbeta2 reductase activity – biochemical, NADPH fluorescence, primary screen (AID 622;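 active = fluorescence slope higher than the sample average by over 3 SD, cut at about -0.22 in these data, passing the limit was not always enough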;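 also: slope of raw intensity against log time taken from 70 to 1610 s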); conditions: recombinant KvBeta, 4-cyanobenzaldehyde reduction, at 10 µM, stronger effect = higher value
Voltage-gated potassium channel subunit beta-2 (Rattus norvegicus), sequence (P62483 whole entry, looked up): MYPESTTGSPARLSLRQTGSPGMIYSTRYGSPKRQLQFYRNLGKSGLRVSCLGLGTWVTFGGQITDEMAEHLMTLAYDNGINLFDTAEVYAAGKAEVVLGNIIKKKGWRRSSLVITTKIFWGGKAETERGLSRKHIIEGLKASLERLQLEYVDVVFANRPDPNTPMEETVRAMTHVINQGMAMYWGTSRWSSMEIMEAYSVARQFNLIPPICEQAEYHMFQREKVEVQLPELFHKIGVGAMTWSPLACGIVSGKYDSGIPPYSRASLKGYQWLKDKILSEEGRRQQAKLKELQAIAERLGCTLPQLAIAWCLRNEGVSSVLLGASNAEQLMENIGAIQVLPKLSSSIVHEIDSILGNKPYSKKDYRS

[6] = biological target: Voltage-gated potassium channel subunit beta-2 (Rattus norvegicus) (UniProt P62483); test: enhancers of rat Kvbeta2 NADPH turnover – biochemical, NADPH fluorescence, primary screen (AID 623); conditions: Recombinant KvBeta, NADPH fluorescence decrease slope, 10 min; at 10 µM; stronger effect = lower value;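 also: fluorescence intensity change per second fitted from 20 to 320 s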
[7] = biological target: Muscarinic acetylcholine receptor M4 (Homo sapiens) (UniProt P08173); test: M4-linked GIRK flux change, two-sided – cell-based, HEK293 M4/GIRK, thallium flux, BTC-AM, M4 allosteric agonist project, primary screen (AID 625;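 active = fluorescence slope after compound addition differing from the mean of all tested samples at 99.7% confidence, mostly higher but some lower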;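 also: thallium influx through GIRK channels coupled to M4 in HEK293 cells with BTC-AM dye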); conditions: at 10 µM, actives lie on both sides
Muscarinic acetylcholine receptor M4 (Homo sapiens), sequence (P08173 whole entry, looked up): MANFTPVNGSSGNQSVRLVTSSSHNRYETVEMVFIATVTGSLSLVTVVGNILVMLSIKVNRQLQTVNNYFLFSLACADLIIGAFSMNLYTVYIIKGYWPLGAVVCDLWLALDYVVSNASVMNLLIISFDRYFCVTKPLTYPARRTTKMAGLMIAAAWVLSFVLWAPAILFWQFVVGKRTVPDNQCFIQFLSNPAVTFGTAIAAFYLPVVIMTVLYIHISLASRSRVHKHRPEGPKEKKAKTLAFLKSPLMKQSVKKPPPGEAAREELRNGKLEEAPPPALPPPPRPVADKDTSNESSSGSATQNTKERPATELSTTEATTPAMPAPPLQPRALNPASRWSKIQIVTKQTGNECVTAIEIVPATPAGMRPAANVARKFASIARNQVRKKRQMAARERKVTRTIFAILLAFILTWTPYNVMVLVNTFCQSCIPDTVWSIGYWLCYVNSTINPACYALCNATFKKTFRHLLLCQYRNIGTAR

[8] = inhibitors of larval lipid processing in zebrafish, primary screen, whole organism, PED6 fluorescence, gall bladder and intestine (AID 686;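 active = a full or partial loss of lipid-probe fluorescence in the fish gall bladder, intestine or both, judged by eye; inactive = no fluorescence loss, or compound toxic to the fish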;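 also: larvae 5 to 7 days old with five fish per well; signal comes from phospholipase A2 cleavage of quenched PED6 carried via bile; overnight exposure to compound and PED6 before scoring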); conditions: Zebrafish larvae PED6 lipid processing, fluorescence scoring; screened at 20 µM (by protocol)
[9] = loss of swimming-algae plug formation – whole organism, Chlamydomonas reinhardtii, WT vs cilia-less mutant, absorbance, 96-well, primary screen (AID 463189;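 active = inhibition at or above 50% relative to wild type and mutant plate controls; inactive = inhibition below 50%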;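 also: 0% = wild type cc124 cells in DMSO and 100% = ciliumless bld1 mutant cells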); conditions: Chlamydomonas reinhardtii gravitaxis, OD600 absorbance, 2 days; at 10 µM; stronger effect = higher value
[10] = biological target: Alpha-2C adrenergic receptor (Homo sapiens) (UniProt P18825); test: compounds altering alpha2C-coupled GIRK flux – cell-based, HEK293 alpha2C/GIRK1/2, thallium flux, primary screen (AID 624;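 active = fluorescence slope after compound addition differing from the mean of all screened samples at 99.7% confidence, in either direction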;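 also: slope of fluorescence ratio to pre-addition baseline per second over 15 to 24 s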); conditions: thallium flux BTC fluorescence, at 10 µM, actives lie on both sides
Alpha-2C adrenergic receptor (Homo sapiens), sequence (P18825 whole entry, looked up): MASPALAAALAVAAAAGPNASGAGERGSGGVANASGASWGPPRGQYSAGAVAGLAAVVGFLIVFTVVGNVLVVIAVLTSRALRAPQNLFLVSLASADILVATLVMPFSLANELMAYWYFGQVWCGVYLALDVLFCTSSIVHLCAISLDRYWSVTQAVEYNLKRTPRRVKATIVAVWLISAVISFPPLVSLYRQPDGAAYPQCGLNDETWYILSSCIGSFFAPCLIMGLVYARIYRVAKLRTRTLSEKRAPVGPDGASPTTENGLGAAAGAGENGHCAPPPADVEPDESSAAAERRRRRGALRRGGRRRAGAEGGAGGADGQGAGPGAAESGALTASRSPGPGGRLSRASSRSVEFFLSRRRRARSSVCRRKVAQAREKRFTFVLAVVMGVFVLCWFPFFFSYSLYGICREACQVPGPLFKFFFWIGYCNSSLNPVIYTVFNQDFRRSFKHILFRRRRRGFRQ

[11] = measured here: cell density z-score
[12] = measured here: nuclear c-Myc green intensity z-score
[13] = measured here: nuclear pErk red intensity z-score, stronger effect = higher value

SMILES | cell count [1] | inhibition [1] | inhibition [2] | nuclei count [2] [%] | z-score [3, 11] | z-score [3, 12] | z-score [3, 13] | inhibition [4] | fluorescence slope [5] | NADPH fluorescence slope [6] | fluorescence slope [7] | outcome [8] | inhibition [9] | slope [10]
COC(=O)C(NC(C)=O)(Nc1nc2c(s1)CCCC2)C(F)(F)F (stereo unspecified) | 370 | -7.5% (inactive) | -63.7% (inactive) | 193 | 1.49 | 0.382 | -1.06 | 5.42% (inactive) | -0.414 (inactive) | -0.000114 (inactive) | 0.00554 (inactive) | inactive | -6.09% (inactive) | 
Cc1cc(/C(O)=C2\C(=O)C(=O)N(CCN(C)C)C2c2ccncc2)ccc1OCc1ccccc1 (stereo unspecified) | 664 | -0.2% (inactive) | 9.6% (inactive) | 174 | -0.686 | 0.247 | -0.699 | 5.35% (inactive) | -0.481 (inactive) | -5.4e-05 (inactive) | 0.00492 (inactive) | inactive | 3.31% (inactive) | 
CC1CN(C2CCN(C(=O)c3ccccc3)CC2)CC(C)O1 (stereo unspecified) | 391 | -25.6% (inactive) |  | 174 | 1.48 | -0.00638 | -0.737 | -0.159% (inactive) | -0.395 (inactive) | -3.8e-05 (inactive) |  | inactive | 4.48% (inactive) | 0.00679 (inactive)
CCN1CCc2c(C#N)c(N3CCOCC3)nc(NCCO)c2C1 | 566 | -9.7% (inactive) | -122% (inactive) | 151 | 1.19 | -1.68 | -1.24 | -9.53% (inactive) | -0.456 (inactive) | -9.7e-05 (inactive) | 0.0043 (inactive) | inactive | -3.77% (inactive) | 
CC(C)(C)c1nnc2sc(SCC(=O)c3ccccc3)nn2c1=O | 619 | 3.4% (inactive) | -55% (inactive) | 105 | -1.21 | -0.101 | 1.16 | -7.67% (inactive) | -0.455 (inactive) | -6.8e-05 (inactive) | 0.00537 (inactive) | inactive | 11.5% (inactive) | 
O=C1C=C(NCCNc2c(F)c(F)c(CO)c(F)c2F)CCC1 | 504 | -12.3% (inactive) | -87.2% (inactive) | 105 | 0.485 | -0.53 | -1.21 | 17.8% (inactive) | -0.396 (inactive) | -1.8e-05 (inactive) | 0.00657 (inactive) | inactive | 32.9% (inactive) | 
CC1(C)Cc2c(c(-c3ccccc3)[nH]c(=O)c2C#N)CS1 | 499 | -15.7% (inactive) | -47.8% (inactive) | 131 | 1.65 | -1.74 | -0.608 | 14.7% (inactive) | -0.426 (inactive) | -2.8e-05 (inactive) | 0.0044 (inactive) | inactive | -6.24% (inactive) | 
CN1C(=O)c2ccc(N(C)C)cc2C1=O | 681 | -8.8% (inactive) | 17.3% (inactive) | 175 | 0.273 | -0.466 | -0.534 | 3.66% (inactive) | -0.479 (inactive) | -6.8e-05 (inactive) |  | inactive | 21.8% (inactive) | 0.00498 (inactive)
CCOC(=O)C1(c2nc(N)cs2)COC(=O)C1 (stereo unspecified) | 529 | -7.1% (inactive) | 15.9% (inactive) | 110 | 1.01 | 1.47 | -1.03 | 16% (inactive) | -0.497 (inactive) | -5e-05 (inactive) | 0.00548 (inactive) | inactive | -13.2% (inactive) | 
CCOC(=O)C1/C(=N\O)CC(C)(O)C(C(=O)OCC)C1c1ccc(OC)c(OC)c1 (stereo unspecified) | 573 | -0.9% (inactive) | -36% (inactive) | 149 | 0.422 | -0.512 | -0.582 | 1.98% (inactive) | -0.416 (inactive) | -5.9e-05 (inactive) | 0.0045 (inactive) | inactive | 1.71% (inactive) | 
NC(=O)CSc1c[nH]c2ccccc12 | 640 | -5.5% (inactive) | 73.3% (inactive) | 169 | -1.08 | 0.978 | -1.28 | 17% (inactive) | -0.497 (inactive) | -4.9e-05 (inactive) |  | inactive | 31.3% (inactive) | 0.00438 (inactive)
COC(=O)c1[nH]c(C)c(/C(O)=C2\C(=O)C(=O)N(CCN3CCOCC3)C2c2cccnc2)c1C (stereo unspecified) | 605 | -1.2% (inactive) | -2.2% (inactive) | 163 | -1.96 | 0.711 | -3.8 | -3.95% (inactive) | -0.46 (inactive) | -0.000197 (inactive) | 0.00521 (inactive) | inactive | 5.4% (inactive) | 
O=C(NC1CCCCC1)Nn1c(-c2ccccc2)nc2ccccc2c1=O | 695 | -7.6% (inactive) | -60.6% (inactive) | 203 | -0.332 | -0.26 | 0.432 | -9.53% (inactive) | -0.473 (inactive) | -0.000129 (inactive) | 0.00473 (inactive) | inactive | 2.04% (inactive) | 
CCC(NC(=O)Nc1ccc(O)cc1)(C(F)(F)F)C(F)(F)F | 709 | -9.4% (inactive) | 18.3% (inactive) | 156 | -0.865 | 0.673 | 0.754 | -3.95% (inactive) | -0.448 (inactive) | -3.4e-05 (inactive) | 0.00524 (inactive) | inactive | 2.89% (inactive) | 
Cc1ccc(-c2nnc(OCCN3CCOCC3)c3ccccc23)cc1 | 453 | 0.4% (inactive) | -85.1% (inactive) | 167 | 1.01 | -0.803 | -0.0262 | 4.37% (inactive) | -0.463 (inactive) | -2.6e-05 (inactive) | 0.00559 (inactive) | inactive | 30.5% (inactive) | 
CC1(C)CC(=O)C2=C(C1)OC(N)=C(C#N)[C@@]21C(=O)N(CC(N)=O)c2ccccc21 | 375 | -8% (inactive) | -63.6% (inactive) | 114 | 0.0987 | 0.575 | -0.037 | -3.95% (inactive) | -0.464 (inactive) | -2e-05 (inactive) | 0.00604 (inactive) | inactive | -3.87% (inactive) | 
C=CC(O)Cc1c(C)n[nH]c1C (stereo unspecified) | 656 | -7.1% (inactive) | -59.4% (inactive) | 167 | -1.01 | -0.115 | -0.502 | -9.66% (inactive) | -0.503 (inactive) | -6.2e-05 (inactive) | 0.00568 (inactive) | inactive | 11.7% (inactive) | 
CCOC(=O)c1c(C)[nH]c(/C(C)=N/O)c1C | 668 | -10.2% (inactive) | -400% (inactive) | 161 | -0.0773 | -1.42 | -0.664 | 1.12% (inactive) | -0.526 (inactive) | -3.4e-05 (inactive) | 0.00562 (inactive) | inactive | 87.2% (active) | 
COc1ccc(-n2ccc(=O)c3c2CCCC3=O)cc1 | 538 | -18% (inactive) | -24.2% (inactive) | 175 | 0.411 | 1.24 | 0.919 | -3.97% (inactive) | -0.383 (inactive) | -5.1e-05 (inactive) | 0.00531 (inactive) | inactive | -7.89% (inactive) | 
CCCCCCn1c(SCCN2CCOCC2)nc2c1c(=O)[nH]c(=O)n2C | 534 | -16.2% (inactive) | -9.8% (inactive) | 139 | 0.497 | 0.889 | 0.83 | 13.4% (inactive) | -0.409 (inactive) | -4.3e-05 (inactive) | 0.00545 (inactive) | inactive | 27.5% (inactive) | 
N#C/C(C(=O)NCc1ccccc1)=C1\SC(CCO)C(=O)N1c1ccccc1 (stereo unspecified) | 501 | -3.4% (inactive) | -97.3% (inactive) | 120 | 0.0433 | 1.04 | -2.12 | 5.42% (inactive) | -0.429 (inactive) | -1.4e-05 (inactive) | 0.00513 (inactive) | inactive | -13.8% (inactive) | 
CCN1CCc2c(C#N)c(NCc3ccccc3)nc(NCCO)c2C1 | 534 | -12% (inactive) | -113% (inactive) | 151 | 0.614 | -1.73 | -1.03 | -5.81% (inactive) | -0.398 (inactive) | -3.2e-05 (inactive) | 0.00361 (inactive) | inactive | -0.503% (inactive) | 
CCCSc1nnc2n(C)c(=O)c3c4c(sc3n12)CCC4 | 376 | -2.9% (inactive) | -11.1% (inactive) | 83.1 | -0.271 | -0.0406 | 0.896 | 9.42% (inactive) | -0.501 (inactive) | -7.9e-05 (inactive) | 0.00582 (inactive) | inactive | 62% (active) | 
N#Cc1nc(-c2cccs2)oc1NCCN1CCOCC1 | 666 | 6.6% (inactive) | -60.7% (inactive) | 146 | 0.927 | 0.0167 | -0.446 | 10.9% (inactive) | -0.0476 (inactive) | -2.5e-05 (inactive) | 0.00626 (inactive) | inactive | 6.5% (inactive) | 
